Data taken from publication PMC9911399, “Two distinct binding modes provide the RNA-binding protein RbFox with extraordinary sequence specificity”.
Changes are numbered by the printed parent chain; changes in the protein carry UniProt numbers. Whole data set: some 16,000 sequences, median “ka relative to ugcaugu” near 0.0091, cut for the highest 2% near 0.032. This excerpt belongs to a sample that is enriched for the highest values.

T1: RBFOX1 RRM (Homo sapiens, UniProt Q9NWB1 109-208)
T1 sequence: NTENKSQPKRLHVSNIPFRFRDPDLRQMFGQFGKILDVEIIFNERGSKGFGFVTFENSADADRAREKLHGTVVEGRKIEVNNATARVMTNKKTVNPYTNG

B1: UGAACGA (DNA:RNA)
RNA: GGGAGACCGGAAUUCAGAUUGUCCUGAACGAUUAAAUCCCGUCGUAGCCACCA
DNA 1: CAATCTGAATTCCGGTCTCCC
DNA 2: TGGTGGCTACGACGGGATT
B2: CUAGAGG (DNA:RNA)
RNA: B1 RNA with U25C, G26U, A28G, C29A, A31G
DNA 1: CAATCTGAATTCCGGTCTCCC
DNA 2: TGGTGGCTACGACGGGATT
B3: UAGCGUU (DNA:RNA)
RNA: B1 RNA with G26A, A27G, A28C, C29G, G30U, A31U
DNA 1: CAATCTGAATTCCGGTCTCCC
DNA 2: TGGTGGCTACGACGGGATT
B4: UGACAAC (DNA:RNA)
RNA: B1 RNA with A28C, C29A, G30A, A31C
DNA 1: CAATCTGAATTCCGGTCTCCC
DNA 2: TGGTGGCTACGACGGGATT
B5: AACUUUA (DNA:RNA)
RNA: B1 RNA with U25A, G26A, A27C, A28U, C29U, G30U
DNA 1: CAATCTGAATTCCGGTCTCCC
DNA 2: TGGTGGCTACGACGGGATT
B6: UGUUCGU (DNA:RNA)
RNA: B1 RNA with A27U, A28U, A31U
DNA 1: CAATCTGAATTCCGGTCTCCC
DNA 2: TGGTGGCTACGACGGGATT
B7: GCUGUUG (DNA:RNA)
RNA: GGGAGACCGGAAUUCAGAUUGUCCGCUGUUGUUAAAUCCCGUCGUAGCCACCA
DNA 1: CAATCTGAATTCCGGTCTCCC
DNA 2: TGGTGGCTACGACGGGATT
B8: UGUCCGU (DNA:RNA)
RNA: B1 RNA with A27U, A28C, A31U
DNA 1: CAATCTGAATTCCGGTCTCCC
DNA 2: TGGTGGCTACGACGGGATT
B9: UGAGGAG (DNA:RNA)
RNA: B1 RNA with A28G, C29G, G30A, A31G
DNA 1: CAATCTGAATTCCGGTCTCCC
DNA 2: TGGTGGCTACGACGGGATT
B10: GUCCUGU (DNA:RNA)
RNA: B7 RNA with C26U, U27C, G28C, U30G, G31U
DNA 1: CAATCTGAATTCCGGTCTCCC
DNA 2: TGGTGGCTACGACGGGATT
B11: UGUGUGG (DNA:RNA)
RNA: B7 RNA with G25U, C26G, U30G
DNA 1: CAATCTGAATTCCGGTCTCCC
DNA 2: TGGTGGCTACGACGGGATT
B12: UGGUGUG (DNA:RNA)
RNA: B7 RNA with G25U, C26G, U27G, G28U, U29G
DNA 1: CAATCTGAATTCCGGTCTCCC
DNA 2: TGGTGGCTACGACGGGATT
B13: UGAGUUG (DNA:RNA)
RNA: B7 RNA with G25U, C26G, U27A
DNA 1: CAATCTGAATTCCGGTCTCCC
DNA 2: TGGTGGCTACGACGGGATT
B14: UGUGGUG (DNA:RNA)
RNA: B7 RNA with G25U, C26G, U29G
DNA 1: CAATCTGAATTCCGGTCTCCC
DNA 2: TGGTGGCTACGACGGGATT
B15: GCUGUCG (DNA:RNA)
RNA: B7 RNA with U30C
DNA 1: CAATCTGAATTCCGGTCTCCC
DNA 2: TGGTGGCTACGACGGGATT
B16: UGCUGAG (DNA:RNA)
RNA: B1 RNA with A27C, A28U, C29G, G30A, A31G
DNA 1: CAATCTGAATTCCGGTCTCCC
DNA 2: TGGTGGCTACGACGGGATT
B17: GCUGCUG (DNA:RNA)
RNA: B7 RNA with U29C
DNA 1: CAATCTGAATTCCGGTCTCCC
DNA 2: TGGTGGCTACGACGGGATT

molecular target: T1, RBFOX1 RRM; assay: EMSA; HiTS-Eq, 1 nM pool, 10 min; buffer printed only for the single-RNA assays: 10 mM Tris pH 7.5, 150 mM NaCl, 3.4 mM EDTA, 0.001% NP-40, 30 C; settings: tags: His6 N-terminal (pET28a); label: 5' 32P
In short: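 Relative association constants, normalised to the cognate motif, were derived by comparing read counts of each RNA species with those of the control reaction. The RNA sequenced was the free fraction, separated by 8% native PAGE after a 10 min equilibration in 50 µL of 1 nM 5′-radiolabelled RNA (7 randomized nucleotides) with increasing concentrations of purified wild-type or mutant RbFox RRM.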

Row | Binder | binding signal
1 | B1 | 0.0199 KA relative to UGCAUGU
2 | B2 | 0.00494 KA relative to UGCAUGU
3 | B3 | 0.0117 KA relative to UGCAUGU
4 | B4 | 0.00863 KA relative to UGCAUGU
5 | B5 | 0.000524 KA relative to UGCAUGU
6 | B6 | 0.0328 KA relative to UGCAUGU
7 | B7 | 0.028 KA relative to UGCAUGU
8 | B8 | 0.0131 KA relative to UGCAUGU
9 | B9 | 0.0109 KA relative to UGCAUGU
10 | B10 | 0.0155 KA relative to UGCAUGU
11 | B11 | 0.0178 KA relative to UGCAUGU
12 | B12 | 0.029 KA relative to UGCAUGU
13 | B13 | 0.0276 KA relative to UGCAUGU
14 | B14 | 0.0376 KA relative to UGCAUGU
15 | B15 | 0.0197 KA relative to UGCAUGU
16 | B16 | 0.0319 KA relative to UGCAUGU
17 | B17 | 0.0323 KA relative to UGCAUGU
